Source: PubChem
HepG2 tox – kills HepG2 cells in TGF-b inhibitor counter-screen; HepG2 CAGA-GFP viability, ATP luminescence, 18 h; Potency, µM (series often up to 46.1 µM), inactives show top-dose activity change, negative = cytotoxicity, actives largely listed as cytotoxic; actives 0.76% (n = 410,000); AID 588856
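HepG2 CAGA-GFP cells (1000/well, DMEM with 1% FBS) received compound, then TGF-beta at 500 pg/mL final, and were incubated 18 hours at 37 degrees C. Viability was read by CellTiter-Glo luminescence. Media-only wells were set as complete cell-killing and DMSO as no toxicity.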
HT1080NT lethal – kills 2HG-producing HT-1080-NT fibrosarcoma cells; actives 1.6% (n = 360,000); HT-1080-NT fibrosarcoma viability, CellTiter-Glo ATP luminescence, 48 h; Potency, µM (top dose mostly 46.1 µM), for inactives: top-dose activity, negative = less viability, usual class: cytotoxic;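 note: NT is the 2HG producing partner of a matched IDH1 knockdown line; 0% = DMSO-treated cells and -100% = media-only wells without cells; nearly all actives have a fitted effect of over 55% in size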
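Toxicity toward the 2HG-producing NT line was scored as %Activity, normalised to DMSO and no-cell wells, from CellTiter-Glo luminescence after 48 hours' treatment.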
HT1080 IDH1KD tx – toxicity to HT-1080 IDH1 knockdown cells (counter line); HT-1080 IDH1 knockdown viability, ATP luminescence, 48 h; Potency, µM (series often up to 46.1 µM), inactives show at the highest dose activity, negative = toxicity, hits mostly cytotoxic; actives 2% (n = 360,000); AID 686971;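 note: 0% = DMSO wells and -100% = cell-free medium wells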
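Viability of IDH1-knockdown HT-1080 fibrosarcoma cells was assessed by CellTiter-Glo after 48 h at 37 °C with titrated compound; concentration-effect curves were classified by fit quality and response size.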
ATXN2 expr inh – reduces ATXN2 reporter expression in HEK-293 cells; HEK-293 ATXN2-luciferase reporter, luminescence, 24 h; Potency, µM (series often up to 57 µM), for inactives: top-dose activity change, negative = inhibition, most hits filed as inhibitors; actives 0.72% (n = 360,000); AID 1745845; note: % is set by controls: 0 for no effect and ±100 for the full control effect; nearly all actives have a fitted effect of over 55% in size
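ATXN2-luciferase reporter cells (luciferase flanked by upstream and downstream ATXN2 gene portions) were treated 24 h at 37 °C with compounds at up to 57 uM. SteadyGlo luminescence gave expression; GF-AFC fluorescence gave viability.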
TGFb SMAD3 inh – inhibitors of TGF-b signaling | HepG2 CAGA-GFP TGF-b/SMAD3 reporter, GFP fluorescence, 18 h; TGF-beta stimulated, 500 pg/mL final | Potency, µM (series often up to 46.1 µM), for the others: at the top dose activity, negative = inhibition, usual class: inhibitors | actives 1.2% (n = 410,000) | AID 588855; note: % is set by controls: 0 for no effect and ±100 for the full control effect; nearly all actives have a fitted effect of over 65% in size
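Smad-responsive CAGA-GFP expression was quantified in HEPG2 cells exposed to compounds and 500 pg/mL final TGF-beta for 18 h at 37 degrees C; unstimulated wells defined full inhibition.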
ATXN viability – cell viability loss in ATXN counter-screen. S2 cells (HEK-293 line with an ATXN2-luciferase reporter) viability, CellTiter-Fluor protease fluorescence, 24 h. Potency, µM (top dose mostly 56.7 µM), actives largely listed as cytotoxic. actives 0.49% (n = 400,000). AID 651635; note: nearly all actives have a fitted effect of over 40% in size
* = called active by the depositor; [ ] = another dose, or the depositor's remark. An excerpt weighted towards active compounds, which were near 3.8% of everything screened. Calls come from the whole dose curve; as a rule, active = well fitted curve in the direction sought with a large enough effect; inconclusive = small, poorly fitted or top-dose-only effect, or another doubt; inactive = no such curve, though single readings can be large; an effect the other way counts as inactive or inconclusive. Potency is the fitted concentration of half-maximal effect.

O=C(Nc1ccccc1C(=O)N/N=C/c1ccncc1)c1ccccc1 was read as HepG2 tox 5µM*, HT1080NT lethal 21µM*, HT1080 IDH1KD tx 9.2µM*, ATXN2 expr inh 34%, TGFb SMAD3 inh 4% and ATXN viability inactive.
`CCC1N=C(SC)NC(C)=C1C(=O)c1ccccc1` (stereo not drawn) gave HepG2 tox 6%, HT1080NT lethal -2%, HT1080 IDH1KD tx -4%, TGFb SMAD3 inh 7% and ATXN viability inactive.
For Cc1cc(Oc2ccccc2)nc(-c2ccccc2)n1 the results were HepG2 tox 0%, HT1080NT lethal -1%, HT1080 IDH1KD tx 0%, ATXN2 expr inh 14%, TGFb SMAD3 inh 0% and ATXN viability inactive.
CCOC(=O)N1CCc2c(sc3c2c(=O)n(CCc2ccccc2)c(=O)n3Cc2ccc(F)cc2)C1 was read as HepG2 tox -13% and TGFb SMAD3 inh -11%.
`CCN(C[C@H]1N[C@@](CC)(C(=O)OC)[C@H]2C(=O)N(Cc3ccccc3)C(=O)[C@@H]12)C(=O)Nc1ccc(C)cc1` gave HepG2 tox -25%, HT1080NT lethal -1%, HT1080 IDH1KD tx -6%, ATXN2 expr inh 8%, TGFb SMAD3 inh -21% and ATXN viability inactive.
Screening O=C(NNC(=O)c1cc(-c2cccnc2)nc2ccccc12)Nc1ccc(Cl)cc1 returned HepG2 tox -28%, HT1080NT lethal inconclusive, HT1080 IDH1KD tx inconclusive, ATXN2 expr inh -27% and TGFb SMAD3 inh -5%.
`Cc1cc(=O)oc2c(C(=O)/C=C/c3ccccc3)c(O)ccc12` gave HepG2 tox 5%, HT1080NT lethal 0%, HT1080 IDH1KD tx 3%, ATXN2 expr inh 1%, TGFb SMAD3 inh 2% and ATXN viability inactive.
COc1ccc(C(=O)Cn2c(C)nc([N+](=O)[O-])c2Br)cc1 was read as HepG2 tox -27%, HT1080NT lethal inconclusive, HT1080 IDH1KD tx inconclusive, ATXN2 expr inh inconclusive, TGFb SMAD3 inh inconclusive and ATXN viability inconclusive.
For COc1ccc2c(c1)c1nnc(SC)nc1n2Cc1ccccc1 the results were HT1080NT lethal 5% and HT1080 IDH1KD tx 10%.
`COc1ccc(C(=O)NCC2Cc3cccc(-c4ccc(S(C)(=O)=O)cc4)c3O2)c(OC)n1` (stereo not drawn) gave ATXN viability inactive.
Cc1nc(CSc2nc3[nH]ncc3c(=O)n2-c2ccccc2)cs1 was read as HepG2 tox -11%, HT1080NT lethal -6%, HT1080 IDH1KD tx -17%, ATXN2 expr inh -8%, TGFb SMAD3 inh -18% and ATXN viability inactive.
Screening CCOc1ccc(-c2cnc(NCc3ccc(OC)cc3OC)n2C)cc1 returned HepG2 tox -42%, ATXN2 expr inh -22%, TGFb SMAD3 inh -19% and ATXN viability inactive.
NC(=O)Nc1cc(-c2ccc(CN3CCOCC3)cc2)sc1C(N)=O was read as ATXN2 expr inh 27%.
`CN(C)c1ccc(C(=C2C=CC(=[N+](C)C)C=C2)c2c(O)c(S(=O)(=O)[O-])cc3cc(S(=O)(=O)O)ccc23)cc1` gave HepG2 tox -4% and TGFb SMAD3 inh -7%.
For COc1ccc(C(=O)Nc2ccc(O)c3c(=O)cc(-c4cccc(Cl)c4)oc23)cc1 the results were HepG2 tox -6%, HT1080NT lethal inconclusive, HT1080 IDH1KD tx inconclusive, ATXN2 expr inh -19%, TGFb SMAD3 inh -1% and ATXN viability 4.5µM*.
COc1ccc(/C=c2/sc3n(c2=O)C(c2ccccc2OC)C2=C(N=3)c3ccccc3CC2)cc1O (stereo not drawn) was read as HepG2 tox -28%, HT1080NT lethal inconclusive, HT1080 IDH1KD tx 26µM*, ATXN2 expr inh -24%, TGFb SMAD3 inh inconclusive and ATXN viability inactive.
For CC1=Nc2cc(C(=O)NCCCOC(C)C)ccc2Sc2ccccc21 the results were HepG2 tox 1%, HT1080NT lethal inconclusive, HT1080 IDH1KD tx 8.2µM*, ATXN2 expr inh -8%, TGFb SMAD3 inh -16% and ATXN viability inactive.
Cc1cnc(SCc2ccccn2)nc1C1CCCN(C(=O)c2ccc3c(c2)OCO3)C1 (stereo not drawn) was read as ATXN viability inactive.
For CC1=C(C(=O)NCc2cccc(Cl)c2)C2(CCCCCC2)OC1=O the results were HepG2 tox -26% and TGFb SMAD3 inh -7%.
`CC(=O)c1cccc(-c2ccnc3c2CC(C(=O)NCCC(F)(F)F)O3)c1` (stereo not drawn) gave HepG2 tox 2%, HT1080NT lethal inconclusive, HT1080 IDH1KD tx 21µM*, ATXN2 expr inh 4%, TGFb SMAD3 inh 8% and ATXN viability inactive.
For N#C/C(=C\c1ccc(Cl)c([N+](=O)[O-])c1)c1ccccn1 the results were HepG2 tox -45%, HT1080NT lethal 15µM*, HT1080 IDH1KD tx 10µM*, ATXN2 expr inh -37%, TGFb SMAD3 inh inconclusive and ATXN viability inactive.
For O=C(COCc1cc(-c2ccc3c(c2)OCO3)on1)Nc1cccnc1 the results were HepG2 tox 8%, HT1080NT lethal 6.5µM*, HT1080 IDH1KD tx 5.8µM*, ATXN2 expr inh -1%, TGFb SMAD3 inh -3% and ATXN viability inactive.
`CC(O)CNCCNCc1c(OCc2ccccc2)ccc2ccccc12` (stereo not drawn) gave HepG2 tox -93%, HT1080NT lethal 18µM*, HT1080 IDH1KD tx 11µM*, ATXN2 expr inh 25µM*, TGFb SMAD3 inh 11µM* and ATXN viability inconclusive.
Screening Cc1ccc(C2=NN(CC(=O)NCCc3ccc(Cl)cc3)C(=O)CC2)cc1 returned HepG2 tox -31% and TGFb SMAD3 inh 11µM*.
CCCCCCCCC(=O)NC(NC(=S)N1CCOCC1)C(Cl)(Cl)Cl (stereo not drawn) was read as HepG2 tox -73%, HT1080NT lethal inconclusive, HT1080 IDH1KD tx 11µM*, ATXN2 expr inh -19%, TGFb SMAD3 inh inconclusive and ATXN viability inactive.
COC(=O)N1CCc2c(sc(NC(=O)C3=COCCO3)c2C#N)C1 was read as HepG2 tox -11%, HT1080NT lethal 4.6µM*, HT1080 IDH1KD tx 3.7µM*, ATXN2 expr inh 6%, TGFb SMAD3 inh 3% and ATXN viability inactive.
`CC1CCCCN1C(=O)CSc1nc2ccccc2nc1Cc1ccc(Cl)cc1` (stereo not drawn) gave HepG2 tox -1%, ATXN2 expr inh inconclusive, TGFb SMAD3 inh inconclusive and ATXN viability inconclusive.
`COc1cc(=O)n2c(c1C(=O)NC(C)c1ccco1)CCN(C(=O)c1ccnc(Cl)c1)CC2` (stereo not drawn) gave ATXN viability inactive.
